We go through one sequence from publication PMC7862700, “An all-to-all approach to the identification of sequence-specific readers for epigenetic DNA modifications on cytosine”.

Holding throughout (assay): DAPPL (digital affinity profiling via proximity ligation, sequencing); 10 mM Tris-HCl pH 7.5, 50 mM NaCl, 1 mM DTT, 4% glycerol, room temperature, 30 min; GST-TFs on glutathione beads, 16-mer random dsDNA library, 0.1% formaldehyde crosslink after washing; high values mean tight binding
One assay concerns the target T1, FEV (Homo sapiens, UniProt Q99581 1-238).
T1 sequence: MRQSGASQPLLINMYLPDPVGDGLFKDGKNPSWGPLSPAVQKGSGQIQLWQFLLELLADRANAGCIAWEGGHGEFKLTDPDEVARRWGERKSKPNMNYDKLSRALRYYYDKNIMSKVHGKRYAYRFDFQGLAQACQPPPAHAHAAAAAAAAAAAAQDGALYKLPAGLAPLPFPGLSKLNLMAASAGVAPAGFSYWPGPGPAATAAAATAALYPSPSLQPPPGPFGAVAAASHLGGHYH
To be noted: protein: recombinant; tags: N-terminal GST; dsDNA, one strand shown. A digest of the protocol: (§1)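 Binding signal is defined as a hexamer's read frequency for one factor over its frequency for the tag-only sample. To obtain reads, GST-fused human transcription factors were expressed in yeast, captured on glutathione beads, barcoded with DNA and pooled with that sample. Pools met 200 nmole of a 16-mer random double-stranded DNA library in Tris/NaCl/DTT/glycerol buffer for 30 min at room temperature before washing, 0.1% formaldehyde crosslinking, proximity ligation (BsaI/T4 ligase, 1 h, 37 °C), PCR and Illumina NextSeq500 sequencing.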

The next assay addresses ETV5 (Homo sapiens, UniProt P41161 1-510). To be noted: protein: recombinant; tags: N-terminal GST; dsDNA, one strand shown. Summed up: as §1
The target in another assay is HSF1 (Homo sapiens, UniProt Q00613 1-529). Particulars: protein: recombinant; tags: N-terminal GST; chain copies: 3; dsDNA, one strand shown. Summed up: as §1
Chain of HSF1 (Q00613 whole entry): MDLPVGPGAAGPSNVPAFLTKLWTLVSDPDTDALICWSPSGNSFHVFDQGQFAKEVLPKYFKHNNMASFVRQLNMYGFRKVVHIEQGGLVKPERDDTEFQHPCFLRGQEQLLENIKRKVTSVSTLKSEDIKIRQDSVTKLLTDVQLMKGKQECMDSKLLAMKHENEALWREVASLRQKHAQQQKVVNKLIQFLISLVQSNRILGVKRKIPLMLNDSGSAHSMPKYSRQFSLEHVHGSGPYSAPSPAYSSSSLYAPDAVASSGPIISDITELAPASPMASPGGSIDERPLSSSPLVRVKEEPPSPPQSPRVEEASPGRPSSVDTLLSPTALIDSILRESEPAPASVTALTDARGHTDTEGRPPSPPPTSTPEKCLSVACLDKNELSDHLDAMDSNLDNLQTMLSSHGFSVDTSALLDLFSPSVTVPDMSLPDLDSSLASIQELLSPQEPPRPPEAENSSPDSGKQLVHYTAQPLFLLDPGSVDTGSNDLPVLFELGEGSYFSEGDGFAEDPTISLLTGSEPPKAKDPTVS
For a further assay, the target named is T2, SPIC (Homo sapiens, UniProt Q8N5J4 1-248).
T2 sequence: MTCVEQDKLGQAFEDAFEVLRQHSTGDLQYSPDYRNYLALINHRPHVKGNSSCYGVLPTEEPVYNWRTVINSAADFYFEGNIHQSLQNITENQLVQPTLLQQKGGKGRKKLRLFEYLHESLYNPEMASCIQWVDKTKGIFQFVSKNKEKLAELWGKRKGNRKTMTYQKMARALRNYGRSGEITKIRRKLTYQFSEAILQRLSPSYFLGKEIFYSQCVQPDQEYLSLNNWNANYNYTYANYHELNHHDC
To be noted: protein: recombinant; tags: N-terminal GST; dsDNA, one strand shown. Summed up: as §1

The target of another assay is ELF4 (Homo sapiens, UniProt Q99607 1-663). Particulars: protein: recombinant; tags: N-terminal GST; dsDNA, one strand shown. Summed up:
as §1

A further assay deals with T3, ELK4 (Homo sapiens, UniProt P28324-2 1-405).
T3 sequence: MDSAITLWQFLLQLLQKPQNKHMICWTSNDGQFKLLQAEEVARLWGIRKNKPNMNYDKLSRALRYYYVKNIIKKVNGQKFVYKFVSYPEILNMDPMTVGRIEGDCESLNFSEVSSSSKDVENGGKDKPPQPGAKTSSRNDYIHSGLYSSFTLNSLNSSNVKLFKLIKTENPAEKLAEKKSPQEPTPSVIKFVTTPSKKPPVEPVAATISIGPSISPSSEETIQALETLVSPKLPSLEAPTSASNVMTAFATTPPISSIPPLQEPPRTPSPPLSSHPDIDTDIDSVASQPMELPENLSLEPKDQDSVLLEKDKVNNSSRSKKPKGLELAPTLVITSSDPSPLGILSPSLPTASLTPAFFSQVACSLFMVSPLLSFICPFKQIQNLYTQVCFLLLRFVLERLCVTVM
Particulars: protein: recombinant; tags: N-terminal GST; dsDNA, one strand shown. A digest of the protocol:
as §1

For the next assay, the target named is T4, ETV2 (Homo sapiens, UniProt O00321 1-342).
T4 sequence: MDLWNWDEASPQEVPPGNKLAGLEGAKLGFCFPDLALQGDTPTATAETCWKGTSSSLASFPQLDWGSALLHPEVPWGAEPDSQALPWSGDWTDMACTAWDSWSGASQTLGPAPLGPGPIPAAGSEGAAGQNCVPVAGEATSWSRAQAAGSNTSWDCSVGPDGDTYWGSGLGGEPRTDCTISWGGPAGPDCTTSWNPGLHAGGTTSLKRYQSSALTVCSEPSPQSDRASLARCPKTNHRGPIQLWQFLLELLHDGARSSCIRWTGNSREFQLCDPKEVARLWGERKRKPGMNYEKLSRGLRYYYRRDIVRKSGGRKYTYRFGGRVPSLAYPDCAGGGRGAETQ
Particulars: protein: recombinant; tags: N-terminal GST; dsDNA, one strand shown. Summed up: as §1

The target of a further assay is T5, ELF3 (Homo sapiens, UniProt P78545 1-371).
T5 sequence: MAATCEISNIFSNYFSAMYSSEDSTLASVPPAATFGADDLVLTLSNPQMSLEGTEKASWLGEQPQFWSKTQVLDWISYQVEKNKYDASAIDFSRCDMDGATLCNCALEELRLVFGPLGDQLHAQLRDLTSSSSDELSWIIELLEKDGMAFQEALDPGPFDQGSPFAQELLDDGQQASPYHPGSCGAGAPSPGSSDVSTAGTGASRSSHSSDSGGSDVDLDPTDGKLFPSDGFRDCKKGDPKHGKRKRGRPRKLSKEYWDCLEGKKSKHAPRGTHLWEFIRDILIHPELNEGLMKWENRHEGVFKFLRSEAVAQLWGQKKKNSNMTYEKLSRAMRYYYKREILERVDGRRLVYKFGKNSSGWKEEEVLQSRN
To be noted: protein: recombinant; tags: N-terminal GST; dsDNA, one strand shown. Summed up: as §1

A further assay addresses CRX (Homo sapiens, UniProt O43186 1-299). To be noted: protein: recombinant; tags: N-terminal GST; dsDNA, one strand shown. A digest of the protocol: as §1
A further assay concerns the target ETV1 (Homo sapiens, UniProt P50549 1-477). To be noted: protein: recombinant; tags: N-terminal GST; dsDNA, one strand shown. Summed up: as §1
The target in another assay is T6, ERF (Homo sapiens, UniProt P50548 1-548).
T6 sequence: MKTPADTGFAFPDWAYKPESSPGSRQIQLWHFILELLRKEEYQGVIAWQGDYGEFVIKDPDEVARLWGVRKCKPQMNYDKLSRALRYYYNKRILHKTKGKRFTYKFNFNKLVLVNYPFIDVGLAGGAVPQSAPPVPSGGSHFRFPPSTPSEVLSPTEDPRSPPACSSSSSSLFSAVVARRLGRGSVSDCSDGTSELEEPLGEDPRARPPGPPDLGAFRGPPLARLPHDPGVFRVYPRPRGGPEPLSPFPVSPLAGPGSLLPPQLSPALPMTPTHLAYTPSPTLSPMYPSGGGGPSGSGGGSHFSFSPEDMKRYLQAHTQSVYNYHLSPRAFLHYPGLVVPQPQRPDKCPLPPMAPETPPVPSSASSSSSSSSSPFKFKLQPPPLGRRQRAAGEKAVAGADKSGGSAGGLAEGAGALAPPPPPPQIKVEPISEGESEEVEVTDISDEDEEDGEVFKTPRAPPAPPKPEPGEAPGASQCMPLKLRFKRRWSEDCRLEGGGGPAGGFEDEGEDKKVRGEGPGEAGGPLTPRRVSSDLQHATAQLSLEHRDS
Particulars: protein: recombinant; tags: N-terminal GST; dsDNA, one strand shown. A digest of the protocol:
as §1

The next assay deals with T7, ETV3L (Homo sapiens, UniProt Q6ZN32 1-361).
T7 sequence: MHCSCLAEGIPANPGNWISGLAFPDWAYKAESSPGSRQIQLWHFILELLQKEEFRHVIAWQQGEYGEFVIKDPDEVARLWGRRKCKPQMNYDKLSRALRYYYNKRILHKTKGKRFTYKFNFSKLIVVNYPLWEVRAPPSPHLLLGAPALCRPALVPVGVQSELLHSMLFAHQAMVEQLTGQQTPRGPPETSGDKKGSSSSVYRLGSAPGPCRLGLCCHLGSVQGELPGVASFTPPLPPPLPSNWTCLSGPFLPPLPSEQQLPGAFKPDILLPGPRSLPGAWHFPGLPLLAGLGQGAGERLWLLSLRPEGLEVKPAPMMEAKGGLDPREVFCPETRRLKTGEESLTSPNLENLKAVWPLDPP
Particulars: protein: recombinant; tags: N-terminal GST; dsDNA, one strand shown. Summed up: as §1

For the next assay, the target named is T8, ETS2 (Homo sapiens, UniProt P15036 1-469).
T8 sequence: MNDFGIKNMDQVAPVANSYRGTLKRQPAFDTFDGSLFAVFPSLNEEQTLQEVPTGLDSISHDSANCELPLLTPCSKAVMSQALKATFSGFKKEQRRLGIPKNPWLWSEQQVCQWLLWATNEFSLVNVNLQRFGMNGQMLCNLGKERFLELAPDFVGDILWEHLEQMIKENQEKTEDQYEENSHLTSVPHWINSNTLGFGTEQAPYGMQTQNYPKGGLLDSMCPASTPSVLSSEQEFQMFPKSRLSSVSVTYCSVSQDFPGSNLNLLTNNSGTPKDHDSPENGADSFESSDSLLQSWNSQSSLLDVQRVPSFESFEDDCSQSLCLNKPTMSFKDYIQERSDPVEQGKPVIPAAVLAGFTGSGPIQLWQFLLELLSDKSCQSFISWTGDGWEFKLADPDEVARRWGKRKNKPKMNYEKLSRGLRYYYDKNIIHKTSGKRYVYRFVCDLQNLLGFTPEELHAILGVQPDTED
To be noted: protein: recombinant; tags: N-terminal GST; dsDNA, one strand shown. Summed up: as §1

In another assay the target is T9, SPDEF (Homo sapiens, UniProt O95238 1-335).
T9 sequence: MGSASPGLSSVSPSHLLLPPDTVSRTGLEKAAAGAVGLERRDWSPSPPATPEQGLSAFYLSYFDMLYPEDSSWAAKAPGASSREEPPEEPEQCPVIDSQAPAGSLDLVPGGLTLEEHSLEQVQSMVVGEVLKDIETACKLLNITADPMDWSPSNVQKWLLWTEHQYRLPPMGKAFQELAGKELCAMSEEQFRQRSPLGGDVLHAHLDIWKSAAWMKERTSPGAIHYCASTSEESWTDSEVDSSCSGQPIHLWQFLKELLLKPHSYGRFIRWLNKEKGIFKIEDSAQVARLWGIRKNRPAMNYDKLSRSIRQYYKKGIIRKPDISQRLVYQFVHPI
Particulars: protein: recombinant; tags: N-terminal GST; dsDNA, one strand shown. A digest of the protocol: as §1

In a further assay the target is T10, ETV7 (Homo sapiens, UniProt Q9Y603 1-341).
T10 sequence: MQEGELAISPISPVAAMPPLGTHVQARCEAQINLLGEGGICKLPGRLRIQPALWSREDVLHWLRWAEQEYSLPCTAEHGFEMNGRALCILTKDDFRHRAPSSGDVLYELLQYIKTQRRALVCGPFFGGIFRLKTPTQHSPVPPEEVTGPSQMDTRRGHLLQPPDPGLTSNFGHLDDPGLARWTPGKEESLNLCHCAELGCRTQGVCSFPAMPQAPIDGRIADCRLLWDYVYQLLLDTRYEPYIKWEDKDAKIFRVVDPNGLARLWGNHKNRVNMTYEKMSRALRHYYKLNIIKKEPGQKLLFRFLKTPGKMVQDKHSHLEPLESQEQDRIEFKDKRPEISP
Particulars: protein: recombinant; tags: N-terminal GST; dsDNA, one strand shown. A digest of the protocol: as §1

Another assay addresses T11, ELF5 (Homo sapiens, UniProt Q9UKW6-2 1-255).
T11 sequence: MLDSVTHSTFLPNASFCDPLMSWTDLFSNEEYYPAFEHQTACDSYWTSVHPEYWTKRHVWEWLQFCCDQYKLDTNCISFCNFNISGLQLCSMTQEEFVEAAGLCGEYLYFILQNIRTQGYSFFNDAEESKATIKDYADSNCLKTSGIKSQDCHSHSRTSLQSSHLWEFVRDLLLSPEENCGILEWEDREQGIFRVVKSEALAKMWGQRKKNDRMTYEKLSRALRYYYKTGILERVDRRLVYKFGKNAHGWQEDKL
Particulars: protein: recombinant; tags: N-terminal GST; dsDNA, one strand shown. A digest of the protocol: as §1

A further assay deals with T12, ETV3 (Homo sapiens, UniProt P41162-2 1-143).
T12 sequence: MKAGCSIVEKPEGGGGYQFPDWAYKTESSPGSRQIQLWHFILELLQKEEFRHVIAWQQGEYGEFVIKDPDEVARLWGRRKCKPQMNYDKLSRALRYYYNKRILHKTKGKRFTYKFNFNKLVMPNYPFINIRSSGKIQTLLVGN
Particulars: protein: recombinant; tags: N-terminal GST; dsDNA, one strand shown. Summed up: as §1

For another assay, the target named is ETV6 (Homo sapiens, UniProt P41212 1-452). Particulars: protein: recombinant; tags: N-terminal GST; dsDNA, one strand shown. A digest of the protocol:
as §1

Chain of ETV5 (P41161 whole entry): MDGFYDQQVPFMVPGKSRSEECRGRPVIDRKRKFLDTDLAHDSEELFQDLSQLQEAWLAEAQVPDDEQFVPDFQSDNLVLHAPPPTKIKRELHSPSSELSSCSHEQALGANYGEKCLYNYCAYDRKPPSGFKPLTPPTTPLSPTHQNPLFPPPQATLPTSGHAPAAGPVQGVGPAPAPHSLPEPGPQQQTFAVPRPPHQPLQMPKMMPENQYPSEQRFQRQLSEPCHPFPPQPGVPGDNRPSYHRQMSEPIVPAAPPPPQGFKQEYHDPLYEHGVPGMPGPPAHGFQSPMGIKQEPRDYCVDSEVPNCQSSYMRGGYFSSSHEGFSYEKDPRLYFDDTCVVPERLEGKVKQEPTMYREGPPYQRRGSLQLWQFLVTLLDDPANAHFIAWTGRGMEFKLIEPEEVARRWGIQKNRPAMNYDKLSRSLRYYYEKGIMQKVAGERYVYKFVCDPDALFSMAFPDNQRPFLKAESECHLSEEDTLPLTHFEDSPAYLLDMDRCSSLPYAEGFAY
Chain of ETV6 (P41212 whole entry): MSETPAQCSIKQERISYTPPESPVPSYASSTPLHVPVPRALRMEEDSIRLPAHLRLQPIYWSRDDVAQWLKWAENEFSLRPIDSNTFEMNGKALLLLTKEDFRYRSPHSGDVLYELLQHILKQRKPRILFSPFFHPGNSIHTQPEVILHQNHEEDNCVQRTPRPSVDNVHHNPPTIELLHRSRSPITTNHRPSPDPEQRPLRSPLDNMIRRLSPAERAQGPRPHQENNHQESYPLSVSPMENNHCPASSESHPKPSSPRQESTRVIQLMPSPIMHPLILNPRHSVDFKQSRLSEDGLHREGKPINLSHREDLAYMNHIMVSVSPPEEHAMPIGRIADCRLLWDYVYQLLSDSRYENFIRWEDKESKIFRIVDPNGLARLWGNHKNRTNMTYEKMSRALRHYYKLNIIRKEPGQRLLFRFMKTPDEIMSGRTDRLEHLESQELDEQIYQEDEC
Chain of ETV1 (P50549 whole entry): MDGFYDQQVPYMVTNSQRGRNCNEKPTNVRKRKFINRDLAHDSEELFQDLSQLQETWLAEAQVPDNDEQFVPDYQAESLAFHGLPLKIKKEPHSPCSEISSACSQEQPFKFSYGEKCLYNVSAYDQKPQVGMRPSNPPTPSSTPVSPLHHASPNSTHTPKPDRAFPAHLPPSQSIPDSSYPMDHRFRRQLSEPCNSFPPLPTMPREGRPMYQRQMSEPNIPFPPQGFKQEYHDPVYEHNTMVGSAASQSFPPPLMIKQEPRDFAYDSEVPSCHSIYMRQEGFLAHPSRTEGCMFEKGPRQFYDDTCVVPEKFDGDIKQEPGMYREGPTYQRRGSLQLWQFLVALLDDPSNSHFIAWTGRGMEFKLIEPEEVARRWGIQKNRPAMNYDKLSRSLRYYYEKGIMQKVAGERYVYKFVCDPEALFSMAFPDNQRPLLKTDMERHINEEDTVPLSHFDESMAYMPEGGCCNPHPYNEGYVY
Chain of ELF4 (Q99607 whole entry): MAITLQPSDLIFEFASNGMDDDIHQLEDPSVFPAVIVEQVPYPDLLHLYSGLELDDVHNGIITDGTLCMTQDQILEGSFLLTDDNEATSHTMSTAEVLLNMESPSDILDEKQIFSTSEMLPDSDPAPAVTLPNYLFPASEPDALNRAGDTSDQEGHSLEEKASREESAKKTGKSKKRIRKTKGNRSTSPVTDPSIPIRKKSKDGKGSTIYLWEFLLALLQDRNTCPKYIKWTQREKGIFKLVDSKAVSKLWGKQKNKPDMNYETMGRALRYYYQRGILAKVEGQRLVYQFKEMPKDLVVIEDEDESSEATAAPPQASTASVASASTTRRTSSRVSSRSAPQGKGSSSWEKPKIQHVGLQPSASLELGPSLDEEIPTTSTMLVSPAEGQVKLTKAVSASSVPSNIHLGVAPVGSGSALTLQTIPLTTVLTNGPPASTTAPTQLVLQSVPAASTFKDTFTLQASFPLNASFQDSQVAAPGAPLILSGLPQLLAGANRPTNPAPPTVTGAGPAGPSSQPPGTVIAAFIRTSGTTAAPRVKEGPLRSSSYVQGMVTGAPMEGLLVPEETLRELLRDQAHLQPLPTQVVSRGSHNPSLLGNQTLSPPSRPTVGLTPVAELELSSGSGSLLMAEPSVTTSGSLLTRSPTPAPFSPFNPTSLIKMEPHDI
Chain of CRX (O43186 whole entry): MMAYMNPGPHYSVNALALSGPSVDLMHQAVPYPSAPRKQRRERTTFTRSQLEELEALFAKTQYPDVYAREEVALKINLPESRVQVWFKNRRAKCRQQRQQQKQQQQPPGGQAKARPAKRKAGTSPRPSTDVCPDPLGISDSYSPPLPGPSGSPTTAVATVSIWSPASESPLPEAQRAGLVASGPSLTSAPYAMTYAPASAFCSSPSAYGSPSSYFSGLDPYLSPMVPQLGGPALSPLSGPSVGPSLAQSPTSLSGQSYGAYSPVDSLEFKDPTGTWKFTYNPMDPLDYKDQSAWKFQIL

On to TTGTGG, for which the binding signal with FEV was 1.27 fold enrichment (6-mer frequency, TF over GST control); in the assay with ETV5 it was 1.41 fold enrichment (6-mer frequency, TF over GST control); with HSF1, 1.37 fold enrichment (6-mer frequency, TF over GST control); with SPIC, 1.44 fold enrichment (6-mer frequency, TF over GST control); with ELF4 it was 1.51 fold enrichment (6-mer frequency, TF over GST control); with ELK4 it was 1.35 fold enrichment (6-mer frequency, TF over GST control). Besides, the binding signal was 1.29 fold enrichment (6-mer frequency, TF over GST control) with ETV2; 1.34 fold enrichment (6-mer frequency, TF over GST control) with ELF3; 1.46 fold enrichment (6-mer frequency, TF over GST control) with CRX; 1.27 fold enrichment (6-mer frequency, TF over GST control) with ETV1; 1.33 fold enrichment (6-mer frequency, TF over GST control) in the assay with ERF; 1.6 fold enrichment (6-mer frequency, TF over GST control) with ETV3L. Further, the binding signal with ETS2 was 1.36 fold enrichment (6-mer frequency, TF over GST control); in the assay with SPDEF it was 1.31 fold enrichment (6-mer frequency, TF over GST control); with ETV7 it was 1.34 fold enrichment (6-mer frequency, TF over GST control); with ELF5 it was 1.32 fold enrichment (6-mer frequency, TF over GST control); with ETV3, 1.37 fold enrichment (6-mer frequency, TF over GST control); with ETV6, 1.29 fold enrichment (6-mer frequency, TF over GST control).
